Source: PubChem BioAssay
RORg inh = ROR gamma (mouse) transcription inhibition; Drosophila S2 Gal4-RORgamma UAS-luciferase reporter, 20 h; Potency, µM (series often up to 53.6 µM), most hits filed as inhibitors; AID 2551; P51450; actives 5.4% (n = 310,000); further: nearly all actives have a fitted effect of over 60% in size
Target sequence (P51450 whole entry, looked up, the tested form may be a part): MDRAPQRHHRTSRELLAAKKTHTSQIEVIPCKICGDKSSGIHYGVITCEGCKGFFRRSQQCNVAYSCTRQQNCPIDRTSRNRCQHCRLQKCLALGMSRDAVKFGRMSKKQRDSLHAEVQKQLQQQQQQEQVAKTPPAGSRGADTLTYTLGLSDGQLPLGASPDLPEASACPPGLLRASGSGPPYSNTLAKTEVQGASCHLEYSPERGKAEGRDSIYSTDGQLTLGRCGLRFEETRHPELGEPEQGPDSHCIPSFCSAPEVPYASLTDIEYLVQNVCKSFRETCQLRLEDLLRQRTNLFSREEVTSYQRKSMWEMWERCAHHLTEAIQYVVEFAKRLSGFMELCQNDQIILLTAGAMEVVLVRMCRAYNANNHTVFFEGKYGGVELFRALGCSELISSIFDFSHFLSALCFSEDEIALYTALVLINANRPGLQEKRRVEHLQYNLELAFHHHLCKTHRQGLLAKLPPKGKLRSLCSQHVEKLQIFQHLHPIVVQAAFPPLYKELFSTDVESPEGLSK
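Luciferase reporter read in Schneider cells carrying Gal4-RORγ (mouse) and UAS-Photinus luciferase; cells given compound 1 h before 700 uM copper sulfate induction, then incubated 20 h at ambient temperature.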
Six1-Eya2 blk = Six1/Eya2 interaction inhibition. AID 651725. actives 0.56% (n = 360,000). AlphaScreen GST-Six1/His-Eya2 binding, biochemical; active compounds read low. Q15475+O00167. activity change, % (concentration not given with the values); in the data active means activity change below about -65%; inconclusive means mostly about -30% to -63%
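AlphaScreen luminescence read after one hour at 37 °C in darkness. Pin-transferred compounds met GST-Six1 and His-Eya2 protein (5X stock 250 nM/500 nM) plus glutathione donor and Ni-chelate acceptor beads (5X, 50 ug/mL).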
PKM2 act = activators of human pyruvate kinase M2 | P14618 | purified PKM2, Kinase-Glo ATP luminescence, activation; response scale: 0% is enzyme alone, no compound | Potency, µM (top dose mostly 57.5 µM), usual class: activators | actives 0.34% (n = 260,000); further: nearly all actives have a fitted effect of over 55% in size
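hPK-M2, >95% pure; 0.1 mM ADP / 0.5 mM PEP final; imidazole pH7.2 buffer w/ 7 mM MgCl2, 50 mM KCl; 1 h RT; Kinase-Glo lum. Intermediate enzyme activity for dual inhibitor/activator qHTS.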
CtBP-E1A blk = blocks the CtBP interaction with E1A; AID 651724; activity change, % (concentration not given with the values); actives 0.49% (n = 340,000); AlphaScreen GST-E1A/His-CtBP binding, 1536-well; active compounds read low; in the data active means activity change below about -65%; inconclusive means mostly about -30% to -63%
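In 5 uL wells, 23 nL compound meets equimolar GST-E1A and His-CtBP (5X stock 125 nM each) for 2 h, 37 °C. Beads (5X, 50 ug/mL) then 1 h, 37 °C, dark.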
Gal4-VP16 FLuc = Gal4-VP16 reporter inhibition counter-screen | Potency, µM (doses to about 53.6 µM), most hits filed as inhibitors | Drosophila S2 Gal4-VP16 UAS-luciferase, luminescence, 20 h | actives 3.5% (n = 310,000);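 further: Gal4-VP16 expression switched on by copper sulfate through the metallothionein promoter; nearly all actives have a fitted effect of over 50% in size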
Large screens that a line does not name were inactive. An excerpt weighted towards active compounds, which were near 5.6% of everything screened. Unless noted, the call rests on the fitted dose curve; in most records, active means well fitted curve in the direction sought with a large enough effect; inconclusive means small, poorly fitted or top-dose-only effect, or another doubt; inactive means no such curve, though single readings can be large; an effect the other way counts as inactive or inconclusive.

O=C(CNc1ccc(Br)cc1)NNC1=NCCC1	RORg inh 5.6µM, Gal4-VP16 FLuc 7.1µM
C[C@H](NC(=O)N1CCc2nc(-c3ccccc3)c3c(c2C1)CO[C@@H](C)C3)c1ccccc1	none (no result: RORg inh, Six1-Eya2 blk, CtBP-E1A blk, Gal4-VP16 FLuc)
O=C(NCc1cc([N+](=O)[O-])ccc1O)c1cccc(NS(=O)(=O)c2ccccc2)c1	RORg inh 11µM, Six1-Eya2 blk -83, CtBP-E1A blk -89, Gal4-VP16 FLuc 13µM
COCc1cc(CN2CCCC2)c(O)c2ncccc12	RORg inh 10µM, Six1-Eya2 blk -91, CtBP-E1A blk -94, Gal4-VP16 FLuc 8.9µM
COC(=O)[C@@H]1[C@@H](O)[C@]2(O)c3ccccc3O[C@]2(c2ccccc2)[C@H]1c1ccccc1	none (no result: Six1-Eya2 blk, PKM2 act, CtBP-E1A blk)
CCCc1nn2c(=O)cc(CSCC(=O)Nc3ccccc3OC)nc2s1	none
C/C(N=Nc1nc2ccccc2s1)=N\Nc1ccccc1O	RORg inh 8.9µM
O=c1/c(=C/c2ccc(O)cc2)sc2nc3cc(Br)cnc3n12	none (no result: Six1-Eya2 blk, CtBP-E1A blk)
O=S(=O)(c1cccc(NC(=S)N2CCN(c3ccc(F)cc3)CC2)c1)C(F)F	Gal4-VP16 FLuc inconclusive (no result: CtBP-E1A blk)
CCCCN=C1NN=C(c2ccc(C)c(C)c2)CS1	RORg inh 7.1µM, PKM2 act inconclusive, Gal4-VP16 FLuc 13µM (no result: CtBP-E1A blk)
Cc1[nH]c2ccccc2c1/C=N/Nc1ccccc1[N+](=O)[O-]	RORg inh inconclusive, Six1-Eya2 blk -68.8, CtBP-E1A blk inconclusive
CCOc1ccc(C(=S)N2CCCC2)c(OCC)c1	RORg inh inconclusive, Gal4-VP16 FLuc inconclusive
CSCC[C@H](N)C(=O)N[C@@H](CO)C(=O)N[C@@H](CCCN=C(N)N)C(=O)N1CCC[C@H]1C(=O)N[C@@H](C)C(=O)N[C@@H](CS)C(=O)N1CCC[C@H]1C(=O)N[C@@H](CC(N)=O)C(=O)N[C@@H](CC(=O)O)C(=O)N[C@@H](CCCCN)C(=O)N[C@@H](Cc1ccc(O)cc1)C(=O)N[C@@H](CCC(=O)O)C(=O)O	none (no result: Six1-Eya2 blk, PKM2 act, CtBP-E1A blk)
Brc1ccc(-c2nn3c(-c4ccco4)nnc3s2)o1	Six1-Eya2 blk inconclusive, CtBP-E1A blk inconclusive
O=C(O)c1cccc(N2C(=O)c3ccc4c5c(ccc(c35)C2=O)C(=O)N(c2cccc(C(=O)O)c2)C4=O)c1	none
NC(c1csc(Nc2ncccn2)n1)C1CCCCC1 (stereo unspecified)	Six1-Eya2 blk inconclusive, CtBP-E1A blk -67 (no result: RORg inh, PKM2 act, Gal4-VP16 FLuc)
COc1cc(C(=O)Oc2c(CN3CCOCC3)cc(Cl)c3cccnc23)cc(OC)c1OC	RORg inh 4.5µM, Six1-Eya2 blk -92, CtBP-E1A blk -92, Gal4-VP16 FLuc 2.5µM
O=C(CCC(=O)Nc1ccc(F)cc1)N/N=C/c1ccccc1	none (no result: PKM2 act, CtBP-E1A blk)
O=C(c1ccccc1)N(Cc1nc2ccccc2c(=O)[nH]1)C1CCCCC1	RORg inh inconclusive
O=C1CC(=O)Nc2cc(S(=O)(=O)N3CCN(c4ccc([N+](=O)[O-])cc4)CC3)ccc2N1	none (no result: PKM2 act, CtBP-E1A blk)
COc1ccc(-c2nn3c(-c4ccccn4)nnc3s2)cc1OC	Six1-Eya2 blk -81, CtBP-E1A blk -89
COc1cc(Cl)c(S(=O)(=O)N2CCCC2)cc1Cl	none
COc1ccccc1Nc1nc(N)nc(CSC(=S)N2CCC(C)CC2)n1	RORg inh 0.13µM, Gal4-VP16 FLuc 5µM
CSc1nccc(NC(=O)c2cccc(Br)c2)n1	RORg inh inconclusive (no result: PKM2 act)
Cc1cccnc1Nc1nc(-c2ccccc2)cs1	none (no result: RORg inh, Gal4-VP16 FLuc)
O=C(c1ccc(OC2CCN(C/C=C/c3ccc(F)cc3)CC2)cc1)N1CCCC1	none (no result: PKM2 act)
Cc1ccc(-n2c(-c3ccccc3)c[n+]3c2CCc2ccccc2-3)c(C)c1	RORg inh inconclusive, Gal4-VP16 FLuc 7.1µM
Cn1c(=O)c2[nH]c(-c3ccccc3Cl)c(O)c2n(C)c1=O	PKM2 act inconclusive
CCOC(=O)C1=C(C)NC(=S)NC1c1ccc(OCC(=O)N2CCCCC2)cc1 (stereo unspecified)	none
O=C(COc1ccc(Cl)cc1)NNC(=O)c1ccccn1	RORg inh 10µM, Six1-Eya2 blk inconclusive, CtBP-E1A blk inconclusive, Gal4-VP16 FLuc inconclusive
Cc1cc(C)cc(C(=O)Nc2nnc(SCC(=O)N3CCCc4ccccc43)s2)c1	none
C[C@H]1NS(=O)(=O)c2ccc(Br)cc2O[C@H]1c1ccccc1	none (no result: RORg inh, PKM2 act, Gal4-VP16 FLuc)
CC1CC=C(c2ccccc2)C(=S)N1 (stereo unspecified)	RORg inh 1µM, Gal4-VP16 FLuc 3.16µM
O=C(NCc1ccc(Cl)cc1)C1CCN(S(=O)(=O)c2ccc(F)cc2)CC1	none
Oc1oc(-c2cccc3ccccc23)nc1/C=N/c1nccs1	RORg inh 8.9µM, Gal4-VP16 FLuc 13µM
Cc1cc(C)cc(NC(=S)N(C)C)c1	RORg inh 10µM
OCC1CCCN(C(=S)Nc2ccc(OC(F)F)cc2)C1 (stereo unspecified)	none
COC(=O)C1CCN(C(=O)COC(=O)c2oc3ccc(OC)cc3c2C)CC1	none
CCOc1ccc(CCNC(=O)COC(=O)c2ccc3c(c2)OCCO3)cc1OCC	none (no result: RORg inh, PKM2 act, Gal4-VP16 FLuc)
CNC(=S)N/N=C/c1cn(CCOc2ccccc2OC)c2ccccc12	RORg inh 0.891µM, Gal4-VP16 FLuc 1µM
CC1CCCCN1S(=O)(=O)c1ccc(C(=O)Nc2nnc(C3=COCCO3)o2)cc1 (stereo unspecified)	RORg inh 0.89µM, Gal4-VP16 FLuc 1.3µM
O=C(Nc1nnc(C2=COCCO2)o1)c1cccc(C(F)(F)F)c1	RORg inh 0.562µM, Gal4-VP16 FLuc 0.316µM
CC(C)(C)OC(=O)NCCCCCNC(=O)c1[nH]cnc1C(=O)N[C@@H](Cc1ccccc1)C(=O)OC(C)(C)C	none (no result: RORg inh, PKM2 act, Gal4-VP16 FLuc)
Clc1nssc1=Nc1ccccc1	RORg inh inconclusive, Gal4-VP16 FLuc inconclusive
CCNC(=S)NCc1ccc(F)cc1	none
CCCCCCc1cc2cc(C(=O)Nc3ccccc3)c(=O)oc2cc1O	RORg inh inconclusive, Gal4-VP16 FLuc 4.5µM
Oc1ccc(-c2n[nH]c(=S)n2Cc2ccccc2)cc1	none (no result: Gal4-VP16 FLuc)
Nc1nc(CN2CCN(c3ccccc3F)CC2)nc(N2CCCc3ccccc32)n1	RORg inh 11µM, Gal4-VP16 FLuc inconclusive
COC(=O)c1ccc(NC(=O)CNc2ccccc2)cc1	none
Cc1nnc(NC(=O)c2cc3ccccc3o2)s1	RORg inh inconclusive (no result: PKM2 act)
CC(=O)c1cccc(NC(=O)c2ccc(-c3ccccc3[N+](=O)[O-])o2)c1	RORg inh inconclusive, Gal4-VP16 FLuc 7.1µM
